# Results from the supplement of paper PMC8728848.
# Only a selection was taken, and the strongest signals are over-represented in it overall.
# B1: Pbx2CASH domain (Cryptococcus neoformans) (protein)
# chain: GIPGPNRLYRLSGPIIFTAADQEIATYGYPTGSERAVLRVEGRNTATAIQGDCRRCARVSVKNLVVDGNRKKLGRMRDFQLATGLVVLGGNEGQSIQNSWIKNPRGFTAIHIREGDKLQCSGARVEKNEIGPVGEEYDPEKDGDDPEMSPLGRPLADGVSIACRDSFIRDNTFRDNTDAAIVVYCSPGTLIHA
# Legend:
# Assay in all cases: glycan array binding signal (z-score within array); higher = stronger binding
# Settings in all cases: glycan notation: IUPAC condensed, linker removed
# [1] = target: Gal(b1-4)GlcNAc(b1-3)[Fuc(a1-3)GlcNAc(b1-6)]Gal(b1-4)Glc
# How it was run: (§1)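 Glycan array data were curated from 3228 arrays in the Consortium for Functional Glycomics database and kept only where the protein sequence was available. Glycan names were converted to IUPAC-condensed notation, and columns mapping to the same glycan were averaged. The binding signal is a within-array Z-score, averaged across arrays of the same protein sequence at different concentrations or buffers and across linkers. Negative Z-scores can be read as non-binding.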
# Gal3S(b1-4)Glc6S = target: Gal3S(b1-4)Glc6S
# How it was run: as §1
# Gal3S6S(b1-4)GlcNAc6S = target: Gal3S6S(b1-4)GlcNAc6S
# How it was run: as §1
# Gal6S(b1-4)Glc6S = target: Gal6S(b1-4)Glc6S
# How it was run: as §1
# GalNAc3S(b1-4)GlcNAc3S = target: GalNAc3S(b1-4)GlcNAc3S
# How it was run: as §1
# [2] = target: GlcA3S(b1-3)Gal(b1-4)GlcNAc(b1-2)Man
# How it was run: as §1
# [3] = target: GlcNAc(b1-2)[GlcNAc(b1-6)]Man(a1-6)[GlcNAc(b1-2)Man(a1-3)]Man(b1-4)GlcNAc(b1-4)[Fuc(a1-6)]GlcNAc
# How it was run: as §1
# GlcNAc(b1-3)Gal = target: GlcNAc(b1-3)Gal
# How it was run: as §1
# GlcNAc(b1-6)GalNAc = target: GlcNAc(b1-6)GalNAc
# How it was run: as §1
# [4] = target: Kdn(a2-3)Gal(b1-4)[Fuc(a1-3)]GlcNAc
# How it was run: as §1
# Kdn(a2-6)Gal(b1-4)GlcNAc = target: Kdn(a2-6)Gal(b1-4)GlcNAc
# How it was run: as §1
# [5] = target: Man(a1-2)Man(a1-3)[Man(a1-6)]Man(a1-6)[Man(a1-2)Man(a1-3)]Man(b1-4)GlcNAc(b1-4)GlcNAc
# How it was run: as §1
# [6] = target: Neu5Ac(a2-3)Gal(b1-3)GlcNAc(b1-2)Man
# How it was run: as §1
# [7] = target: Neu5Ac(a2-3)Gal(b1-3)GlcNAc(b1-3)GalNAc
# How it was run: as §1
# [8] = target: Neu5Ac(a2-3)Gal(b1-3)GlcNAc6S
# How it was run: as §1
# [9] = target: Neu5Ac(a2-3)Gal(b1-3)[Fuc(a1-4)]GlcNAc
# How it was run: as §1
# [10] = target: Neu5Ac(a2-3)Gal(b1-3)[Neu5Ac(a2-6)]GlcNAc(b1-3)[Fuc(a1-3)[Gal(b1-4)]GlcNAc(b1-6)]Gal(b1-4)Glc
# How it was run: as §1
# [11] = target: Neu5Ac(a2-3)Gal(b1-4)GlcNAc(b1-2)[Neu5Ac(a2-3)Gal(b1-4)GlcNAc(b1-4)]Man(a1-3)[GlcNAc(b1-4)][Neu5Ac(a2-3)Gal(b1-4)GlcNAc(b1-2)[Neu5Ac(a2-3)Gal(b1-4)GlcNAc(b1-6)]Man(a1-6)]Man(b1-4)GlcNAc(b1-4)GlcNAc
# How it was run: as §1
# [12] = target: Neu5Ac(a2-3)Gal(b1-4)GlcNAc(b1-3)Gal(b1-4)GlcNAc(b1-3)[Neu5Ac(a2-3)Gal(b1-4)GlcNAc(b1-3)Gal(b1-4)GlcNAc(b1-6)]GalNAc
# How it was run: as §1
# [13] = target: Neu5Ac(a2-3)Gal(b1-4)[Fuc(a1-3)]GlcNAc(b1-6)[Gal(b1-3)]GalNAc
# How it was run: as §1
# [14] = target: Neu5Ac(a2-3)Gal6S(b1-4)[Fuc(a1-3)]GlcNAc
# How it was run: as §1
# [15] = target: Neu5Ac(a2-6)Gal(b1-4)GlcNAc(b1-2)Man(a1-3)[Neu5Ac(a2-6)Gal(b1-4)GlcNAc(b1-2)Man(a1-6)]Man(b1-4)GlcNAc(b1-4)GlcNAc
# How it was run: as §1
# [16] = target: Neu5Ac(a2-6)Gal(b1-4)GlcNAc(b1-2)Man(a1-6)Man(b1-4)GlcNAc(b1-4)GlcNAc
# How it was run: as §1
# [17] = target: Neu5Ac(a2-6)Gal(b1-4)GlcNAc(b1-2)Man(a1-6)[Man(a1-3)]Man(b1-4)GlcNAc(b1-4)GlcNAc
# How it was run: as §1
# [18] = target: Neu5Ac(a2-6)Gal(b1-4)GlcNAc(b1-3)Gal(b1-4)GlcNAc(b1-3)Gal(b1-4)GlcNAc(b1-2)Man(a1-3)[Neu5Ac(a2-6)Gal(b1-4)GlcNAc(b1-3)Gal(b1-4)GlcNAc(b1-3)Gal(b1-4)GlcNAc(b1-2)Man(a1-6)]GalNAc
# How it was run: as §1
# [19] = target: Neu5Ac(a2-6)Gal(b1-4)GlcNAc(b1-6)GalNAc
# How it was run: as §1
# [20] = target: Neu5Ac(a2-6)GlcNAc(b1-4)GlcNAc(b1-4)GlcNAc
# How it was run: as §1
# Neu5Ac(a2-8)Neu5Ac = target: Neu5Ac(a2-8)Neu5Ac
# How it was run: as §1
# [21] = target: Neu5Ac(a2-8)Neu5Ac(a2-8)Neu5Ac(a2-3)[GalNAc(b1-4)]Gal(b1-4)Glc
# How it was run: as §1
binder,measurement,setting,value
B1,glycan array binding signal (z-score),[1],-0.704
same,glycan array binding signal (z-score),Gal3S(b1-4)Glc6S,0.057
same,glycan array binding signal (z-score),Gal3S6S(b1-4)GlcNAc6S,1.44
same,glycan array binding signal (z-score),Gal6S(b1-4)Glc6S,3.18
same,glycan array binding signal (z-score),GalNAc3S(b1-4)GlcNAc3S,-0.15
same,glycan array binding signal (z-score),[2],2.57
same,glycan array binding signal (z-score),[3],-0.071
same,glycan array binding signal (z-score),GlcNAc(b1-3)Gal,-0.697
same,glycan array binding signal (z-score),GlcNAc(b1-6)GalNAc,-0.438
same,glycan array binding signal (z-score),[4],0.079
same,glycan array binding signal (z-score),Kdn(a2-6)Gal(b1-4)GlcNAc,-0.478
same,glycan array binding signal (z-score),[5],-0.457
same,glycan array binding signal (z-score),[6],3.35
same,glycan array binding signal (z-score),[7],0.011
same,glycan array binding signal (z-score),[8],-0.247
same,glycan array binding signal (z-score),[9],-0.813
same,glycan array binding signal (z-score),[10],-0.803
same,glycan array binding signal (z-score),[11],0.012
same,glycan array binding signal (z-score),[12],0.079
same,glycan array binding signal (z-score),[13],0.909
same,glycan array binding signal (z-score),[14],-0.748
same,glycan array binding signal (z-score),[15],-0.301
same,glycan array binding signal (z-score),[16],1.6
same,glycan array binding signal (z-score),[17],2.48
same,glycan array binding signal (z-score),[18],4.62
same,glycan array binding signal (z-score),[19],1.05
same,glycan array binding signal (z-score),[20],-0.208
same,glycan array binding signal (z-score),Neu5Ac(a2-8)Neu5Ac,-0.046
same,glycan array binding signal (z-score),[21],3.58
